Bioassay records as filed in PubChem BioAssay.
This is a sample that favours compounds with a hit; in the whole collection about 4.1% have one here.
ssDAF12 agonist: activators of S. stercoralis DAF-12 nuclear receptor | activation, % at 6.8 µM | HEK293 ssDAF-12/GRIP1 lit1-tk-luc reporter, luminescence; % of 3 µM dafachronic acid response | AID 652126 | actives 1% (n = 370,000);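 active means activation above the mean over all tested compounds plus 3 SD, cut at about 0.9% in these data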;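 further: 0% = DMSO-only wells and 100% = 3 µM delta7-dafachronic acid wells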
DAX1 inh-1: blocks DAX1 repression of SF-1 activated StAR promoter; HEK293T StAR-luciferase reporter, SF-1/DAX-1 repression relief; actives 1.1% (n = 370,000); AID 652010; inhibition, % at 6.8 µM;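 active means inhibition above the mean over all tested compounds plus 3 SD, cut at about 3.6% in these data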;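 further: 0% = DAX-1 cells with DMSO and 100% = cells lacking DAX-1 with DMSO; higher inhibition means more luminescence from relief of DAX-1 repression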
hgDAF-12 ag: activates the H. glycines DAF-12 receptor ligand-binding domain | HEK293 GAL4-hgDAF12 UAS-luciferase reporter, agonist luminescence; normalized to butyrate control | activation, % at 6.8 µM | actives 1.8% (n = 370,000);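 active means activation above a cutoff set at the mean of all screened compounds plus 3 SD, cut at about 10% in these data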;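 further: 0% = DMSO wells and 100% = sodium butyrate wells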
hcDAF12 agonist: H. contortus DAF-12 activation, primary screen. HEK293 hcDAF-12 lit1-tk-luc reporter, luminescence; 0% DMSO, 100% Δ7-dafachronic acid. activation, % at 6.8 µM. actives 1.4% (n = 370,000). AID 652067;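 active means activation above the mean of all tested compounds plus 3 SD, cut at about 5.5% in these data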;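 further: 100% = response to 3 µM Δ7-dafachronic acid high control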
DAX1 inh-2: inhibitors of human orphan nuclear receptor DAX1 (NR0B1); actives 0.99% (n = 340,000); AID 504766; P51843; inhibition, % at 6.75 µM; HEK293 Gal4-DAX1 luciferase reporter, luminescence;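 active means inhibition above the mean over all tested compounds plus 3 SD, cut at about 4.2% in these data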;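 further: 0% = DAX1-transfected cells with DMSO and 100% = empty-vector control cells with DMSO; inhibition shows as a rise in luminescence from relieved DAX1 repression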
LXR ag: LXR-beta agonism as hcDAF-12 counter-screen | AID 743027 | shares compounds with hcDAF12 agonist | activation, % at 6.8 µM | 3,400 tested, under 10 active | HEK293 Gal4-LXR tk-luc reporter, luminescence, 24 h; normalized: DMSO 0%, positive control 100%;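 active means mean percent activation of the reporter above a cutoff set as the average over tested compounds plus their standard deviation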
Target sequence (P55055 whole entry, looked up, the tested form may be a part): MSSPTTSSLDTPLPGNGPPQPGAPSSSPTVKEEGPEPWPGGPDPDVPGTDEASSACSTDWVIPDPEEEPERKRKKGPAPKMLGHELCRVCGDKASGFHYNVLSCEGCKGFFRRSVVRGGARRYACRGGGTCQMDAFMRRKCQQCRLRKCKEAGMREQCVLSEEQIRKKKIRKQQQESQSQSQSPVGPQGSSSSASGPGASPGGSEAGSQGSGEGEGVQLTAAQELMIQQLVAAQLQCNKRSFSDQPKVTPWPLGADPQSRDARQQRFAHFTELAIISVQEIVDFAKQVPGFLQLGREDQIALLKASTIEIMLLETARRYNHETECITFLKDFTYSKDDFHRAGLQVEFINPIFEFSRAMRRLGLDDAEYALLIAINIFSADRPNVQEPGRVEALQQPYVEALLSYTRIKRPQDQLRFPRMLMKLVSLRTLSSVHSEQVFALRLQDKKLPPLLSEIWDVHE
hcDAF12 conf: confirmation of H. contortus DAF-12 agonists; activation, % at 6.8 µM; shares compounds with hcDAF12 agonist; actives 61% (n = 3,400); HEK293 hcDAF-12 lit1-tk-luc reporter, luminescence; % of Δ7-dafachronic acid response;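 active means mean activation across triplicate tests above the threshold derived from the earlier primary screen, cut at about 5.5% in these data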;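 further: 0% = DMSO only wells and 100% = 3 µM Δ7-dafachronic acid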
Active calls of the source: *; nt = no result given.

SMILES	ssDAF12 agonist	DAX1 inh-1	hgDAF-12 ag	hcDAF12 agonist	DAX1 inh-2	LXR ag	hcDAF12 conf
COc1cc2c(cc1OC)C(c1ccccc1)=NCC2	-1	-1	0	7.8*	-2	0	0
Nc1ccccc1-c1nc2ccccc2s1	1.9*	3	26*	11*	2	1	10*
COCCNC(=S)NNc1ccccc1[N+](=O)[O-]	0	-1	2	8.7*	0	0	5
CCCCCCCCN1C(=O)[C@@H](CC(=O)NCc2cccs2)C[C@@]2(C(=O)OC)C1=C[C@H](C1CCCC1)O[C@@H]2C	-1	0	-1	2	nt	nt	nt
COC(=O)[C@]12C[C@H](CC(=O)NCc3ccc(OC)c(OC)c3)C(=O)N(CCC3=CCCCC3)C1=C[C@H](COCc1ccccc1)O[C@@H]2C	-2	-1	0	-1	nt	nt	nt
Cc1csc(NC(=O)C2COc3ccccc3O2)n1 (configuration not stated)	0	3	7	7.0*	-2	1	5
Cc1ccc(C(=O)Nc2ccc(C(=O)N/N=C/c3c[nH]c4ccccc34)cc2)cc1	0	-1	4	7.3*	1	0	7.2*
CCN(CCO)C(=O)CC1C(=O)NCCN1Cc1c(F)cccc1Cl (configuration not stated)	0	0	-4	11*	2	0	1
O=C(Nc1ccc(Cl)cn1)c1ccc2ccccc2n1	1.4*	0	7	7.8*	2	1	17*
O=C(/C=C/c1ccc(-c2ccccc2[N+](=O)[O-])o1)c1ccco1	0	0	4	7.9*	1	0	2
O=C(NNc1ccccc1Br)C(=O)n1ccc2ccccc21	0	0	1	7.6*	0	0	2
Oc1ccc(-c2nc3ccccc3s2)cc1	1.3*	4.2*	24*	7.6*	1	2	8.1*
Cc1ccc(-c2nnc(-c3cccc4ccccc34)o2)cc1	1.2*	1	7	7.6*	-1	2	21*
COc1ccc(C2Nc3cccc4cccc(c34)N2)cc1	0	0	6	5	0	nt	nt
CCOc1ccc(Br)cc1CNCCN1CCOCC1	-1	0	0	13*	0	0	1
O=C(NCc1ccccc1)[C@@H]1CCCN1C(=O)[C@H]1CCCN1C(=O)c1ccc(Cl)c(Cl)c1	-1	0	-1	-1	nt	nt	nt
O=C(O)C1C2CCC(C2)C1C(=O)Nc1nc2ccccc2s1 (configuration not stated)	0	1	3	1	1	nt	nt
O=C(NCc1ccccc1F)C1CC(=O)N(Cc2ccco2)C1 (configuration not stated)	0	1	3	1	1	nt	nt
O=C(Nc1nc2c(s1)CCCC2)c1cccs1	1	3	10	9.5*	-2	1	6.1*
CC1ON=C(c2ccccn2)N(Cc2ccc(S(C)(=O)=O)cc2)C1=O (configuration not stated)	-2	0	2	10*	nt	0	0
Nc1cccc2c1C(=O)N(CCOc1ccccc1F)C2=O	1.9*	3	11*	18*	1	2	18*
CC(C)(C)c1ccc(C(=O)NCC(=O)OCC(=O)N2CCN(S(=O)(=O)c3ccc(Cl)cc3)CC2)cc1	0	2	3	15*	1	0	3
O=C(COc1ccc(S(=O)(=O)N2CCCC2)cc1)NCc1ccco1	nt	nt	nt	nt	2	nt	nt
CCN(CC)c1ccc(C2Nc3cccc4cccc(c34)N2)cc1	0	1	8	4	0	nt	nt
CCNC(=O)O[C@@H]1C=C[C@@H](C#Cc2ccc(C(C)(C)C)cc2)O[C@@H]1COC(C)=O	-2	-1	-9	-4	nt	nt	nt
O=C(CSc1nnc(-c2cccnc2)n1C1CCCCC1)NC1CCCCCC1	-1	0	-3	-1	nt	nt	nt
O=C(NCCN1C(=O)C2C3C=CC(C3)C2C1=O)c1cc(Cl)cc(Cl)c1 (configuration not stated)	-1	0	-1	-2	nt	nt	nt
COC(=O)C1CN(Cc2cn(Cc3ccccc3)nn2)CCS(=O)(=O)N1Cc1ccc(C)cc1 (configuration not stated)	-2	-1	0	-2	nt	nt	nt
Cc1nn(C)c(C(=O)N2CCc3ccccc32)c1Br	1	0	0	5	0	nt	nt
